Source: paper PMC7862700, “An all-to-all approach to the identification of sequence-specific readers for epigenetic DNA modifications on cytosine”

Columns and labels:
Assay in all cases: DAPPL (digital affinity profiling via proximity ligation, sequencing); 10 mM Tris-HCl pH 7.5, 50 mM NaCl, 1 mM DTT, 4% glycerol, room temperature, 30 min; GST-TFs on glutathione beads, 16-mer random dsDNA library, 0.1% formaldehyde crosslink after washing; high values mean tight binding
FLI1 = biological target: T1, FLI1 (Homo sapiens, UniProt Q01543 1-452); conditions: protein: recombinant; tags: N-terminal GST; dsDNA, one strand shown
T1 sequence: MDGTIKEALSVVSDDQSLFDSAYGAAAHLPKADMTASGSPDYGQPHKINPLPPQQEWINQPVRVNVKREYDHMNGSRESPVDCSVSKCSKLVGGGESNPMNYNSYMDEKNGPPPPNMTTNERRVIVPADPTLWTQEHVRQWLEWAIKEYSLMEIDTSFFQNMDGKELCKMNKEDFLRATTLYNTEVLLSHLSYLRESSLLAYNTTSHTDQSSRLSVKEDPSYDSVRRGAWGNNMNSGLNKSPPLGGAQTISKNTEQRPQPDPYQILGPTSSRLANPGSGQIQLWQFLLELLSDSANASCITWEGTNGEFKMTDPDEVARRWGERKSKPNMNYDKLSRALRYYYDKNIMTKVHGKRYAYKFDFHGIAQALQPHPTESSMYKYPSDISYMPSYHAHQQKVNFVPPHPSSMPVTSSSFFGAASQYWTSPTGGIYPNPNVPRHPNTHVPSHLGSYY
Procedure, shortened: (§1)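 The binding signal reported is, for every hexamer, its read frequency for a factor over its read frequency for the tag-only sample. Reads came from pools of yeast-expressed, GST-fused human transcription factors on glutathione beads, barcoded with DNA and mixed with that sample, which were incubated with 200 nmole of a random double-stranded 16-mer DNA library in Tris/NaCl/DTT/glycerol buffer at room temperature for 30 min. After washing, the pools were crosslinked with 0.1% formaldehyde, proximity-ligated with BsaI/T4 ligase for 1 h at 37 °C, PCR-amplified and sequenced on an Illumina NextSeq500.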

ELK1 = biological target: T2, ELK1 (Homo sapiens, UniProt P19419 1-428); conditions: protein: recombinant; tags: N-terminal GST; dsDNA, one strand shown
T2 sequence: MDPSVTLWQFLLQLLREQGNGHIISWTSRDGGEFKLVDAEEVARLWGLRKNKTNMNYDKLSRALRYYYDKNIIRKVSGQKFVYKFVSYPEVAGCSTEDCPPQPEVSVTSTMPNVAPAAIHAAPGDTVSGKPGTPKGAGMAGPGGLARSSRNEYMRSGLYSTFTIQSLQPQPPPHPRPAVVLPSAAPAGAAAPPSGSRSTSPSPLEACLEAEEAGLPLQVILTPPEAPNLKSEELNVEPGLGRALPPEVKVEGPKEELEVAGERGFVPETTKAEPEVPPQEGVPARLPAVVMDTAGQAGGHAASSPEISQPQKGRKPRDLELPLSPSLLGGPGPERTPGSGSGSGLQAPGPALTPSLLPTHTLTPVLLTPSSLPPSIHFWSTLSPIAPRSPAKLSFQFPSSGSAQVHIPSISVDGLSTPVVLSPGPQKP
Procedure, shortened: as §1

GABPA = biological target: T3, GABPA (Homo sapiens, UniProt Q06546 1-454); conditions: protein: recombinant; tags: N-terminal GST; dsDNA, one strand shown
T3 sequence: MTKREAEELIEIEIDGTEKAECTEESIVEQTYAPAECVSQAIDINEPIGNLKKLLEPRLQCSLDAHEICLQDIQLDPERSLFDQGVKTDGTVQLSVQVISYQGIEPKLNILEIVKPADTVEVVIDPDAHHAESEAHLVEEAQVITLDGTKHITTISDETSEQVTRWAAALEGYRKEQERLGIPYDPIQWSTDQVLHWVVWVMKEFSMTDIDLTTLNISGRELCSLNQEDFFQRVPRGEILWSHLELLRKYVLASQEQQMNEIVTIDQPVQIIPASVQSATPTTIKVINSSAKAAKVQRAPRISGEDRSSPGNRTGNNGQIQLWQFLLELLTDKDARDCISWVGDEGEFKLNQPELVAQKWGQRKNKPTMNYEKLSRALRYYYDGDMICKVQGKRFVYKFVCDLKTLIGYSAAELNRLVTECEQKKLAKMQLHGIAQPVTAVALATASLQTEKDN
Procedure, shortened: as §1

ERG = biological target: T4, ERG (Homo sapiens, UniProt P11308 1-479); conditions: protein: recombinant; tags: N-terminal GST; dsDNA, one strand shown
T4 sequence: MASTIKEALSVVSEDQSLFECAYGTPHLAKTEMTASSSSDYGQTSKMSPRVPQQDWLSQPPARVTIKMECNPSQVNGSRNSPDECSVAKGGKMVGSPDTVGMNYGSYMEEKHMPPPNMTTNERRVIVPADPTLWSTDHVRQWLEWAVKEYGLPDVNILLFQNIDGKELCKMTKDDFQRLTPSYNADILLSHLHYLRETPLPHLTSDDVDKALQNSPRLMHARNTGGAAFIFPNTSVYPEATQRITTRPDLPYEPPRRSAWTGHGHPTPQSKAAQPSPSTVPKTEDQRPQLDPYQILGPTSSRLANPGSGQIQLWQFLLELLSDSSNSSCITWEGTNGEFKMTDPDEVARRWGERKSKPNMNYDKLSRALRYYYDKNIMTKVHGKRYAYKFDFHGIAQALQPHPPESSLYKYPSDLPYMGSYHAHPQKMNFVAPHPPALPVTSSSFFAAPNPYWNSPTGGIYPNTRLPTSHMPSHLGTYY
Procedure, shortened: as §1

ELF1 = ELF1 (Homo sapiens, UniProt P32519 1-619); conditions: protein: recombinant; tags: N-terminal GST; dsDNA, one strand shown
Procedure, shortened: as §1

SPI1 = SPI1 (Homo sapiens, UniProt P17947 1-270); conditions: protein: recombinant; tags: N-terminal GST; dsDNA, one strand shown
Procedure, shortened: as §1

SPIB = SPIB (Homo sapiens, UniProt Q01892 1-262); conditions: protein: recombinant; tags: N-terminal GST; dsDNA, one strand shown
Procedure, shortened: as §1

ELK3 = biological target: T5, ELK3 (Homo sapiens, UniProt P41970 1-407); conditions: protein: recombinant; tags: N-terminal GST; dsDNA, one strand shown
T5 sequence: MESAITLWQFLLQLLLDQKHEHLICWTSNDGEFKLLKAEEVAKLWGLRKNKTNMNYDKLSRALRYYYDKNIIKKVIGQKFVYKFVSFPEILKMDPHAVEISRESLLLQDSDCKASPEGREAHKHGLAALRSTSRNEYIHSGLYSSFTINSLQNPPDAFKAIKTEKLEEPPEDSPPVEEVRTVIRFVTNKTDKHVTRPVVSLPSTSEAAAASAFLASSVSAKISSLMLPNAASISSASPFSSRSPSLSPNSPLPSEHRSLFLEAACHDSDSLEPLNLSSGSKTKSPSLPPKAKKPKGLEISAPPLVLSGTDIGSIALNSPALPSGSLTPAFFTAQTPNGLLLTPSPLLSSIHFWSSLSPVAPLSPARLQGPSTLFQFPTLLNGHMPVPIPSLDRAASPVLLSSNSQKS
Procedure, shortened: as §1

FEV = biological target: T6, FEV (Homo sapiens, UniProt Q99581 1-238); conditions: protein: recombinant; tags: N-terminal GST; dsDNA, one strand shown
T6 sequence: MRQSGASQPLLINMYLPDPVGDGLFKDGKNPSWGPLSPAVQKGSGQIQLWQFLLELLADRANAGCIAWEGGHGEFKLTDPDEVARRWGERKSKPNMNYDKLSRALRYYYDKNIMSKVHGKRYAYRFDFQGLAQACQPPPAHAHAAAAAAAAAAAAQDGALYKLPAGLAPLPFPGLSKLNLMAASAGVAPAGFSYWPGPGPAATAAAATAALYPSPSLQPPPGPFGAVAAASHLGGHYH
Procedure, shortened: as §1

ETV5 = ETV5 (Homo sapiens, UniProt P41161 1-510); conditions: protein: recombinant; tags: N-terminal GST; dsDNA, one strand shown
Procedure, shortened: as §1

HSF1 = HSF1 (Homo sapiens, UniProt Q00613 1-529); conditions: protein: recombinant; tags: N-terminal GST; chain copies: 3; dsDNA, one strand shown
Procedure, shortened: as §1

ELF4 = ELF4 (Homo sapiens, UniProt Q99607 1-663); conditions: protein: recombinant; tags: N-terminal GST; dsDNA, one strand shown
Procedure, shortened: as §1

ELK4 = biological target: T7, ELK4 (Homo sapiens, UniProt P28324-2 1-405); conditions: protein: recombinant; tags: N-terminal GST; dsDNA, one strand shown
T7 sequence: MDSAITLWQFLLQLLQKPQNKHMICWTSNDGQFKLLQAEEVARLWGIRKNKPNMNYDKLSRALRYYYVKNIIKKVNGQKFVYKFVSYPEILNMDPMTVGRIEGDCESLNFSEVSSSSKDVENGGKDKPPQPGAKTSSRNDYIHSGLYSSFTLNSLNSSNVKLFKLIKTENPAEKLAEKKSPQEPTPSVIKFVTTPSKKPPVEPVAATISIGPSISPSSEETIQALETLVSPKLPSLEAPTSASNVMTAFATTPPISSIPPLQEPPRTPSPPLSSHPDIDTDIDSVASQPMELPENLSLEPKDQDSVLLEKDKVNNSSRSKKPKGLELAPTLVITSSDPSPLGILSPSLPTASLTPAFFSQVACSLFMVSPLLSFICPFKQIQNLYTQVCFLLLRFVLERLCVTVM
Procedure, shortened: as §1

ETV2 = biological target: T8, ETV2 (Homo sapiens, UniProt O00321 1-342); conditions: protein: recombinant; tags: N-terminal GST; dsDNA, one strand shown
T8 sequence: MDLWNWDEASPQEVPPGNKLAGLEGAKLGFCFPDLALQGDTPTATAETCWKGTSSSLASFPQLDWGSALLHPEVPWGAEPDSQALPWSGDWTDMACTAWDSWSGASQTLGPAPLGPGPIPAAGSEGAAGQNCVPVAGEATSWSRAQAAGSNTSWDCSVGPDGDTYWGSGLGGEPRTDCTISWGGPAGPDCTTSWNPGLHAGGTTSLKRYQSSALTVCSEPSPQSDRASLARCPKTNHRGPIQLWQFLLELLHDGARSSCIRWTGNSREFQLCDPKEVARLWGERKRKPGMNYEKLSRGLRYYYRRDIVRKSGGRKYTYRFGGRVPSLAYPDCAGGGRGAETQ
Procedure, shortened: as §1

ELF3 = biological target: T9, ELF3 (Homo sapiens, UniProt P78545 1-371); conditions: protein: recombinant; tags: N-terminal GST; dsDNA, one strand shown
T9 sequence: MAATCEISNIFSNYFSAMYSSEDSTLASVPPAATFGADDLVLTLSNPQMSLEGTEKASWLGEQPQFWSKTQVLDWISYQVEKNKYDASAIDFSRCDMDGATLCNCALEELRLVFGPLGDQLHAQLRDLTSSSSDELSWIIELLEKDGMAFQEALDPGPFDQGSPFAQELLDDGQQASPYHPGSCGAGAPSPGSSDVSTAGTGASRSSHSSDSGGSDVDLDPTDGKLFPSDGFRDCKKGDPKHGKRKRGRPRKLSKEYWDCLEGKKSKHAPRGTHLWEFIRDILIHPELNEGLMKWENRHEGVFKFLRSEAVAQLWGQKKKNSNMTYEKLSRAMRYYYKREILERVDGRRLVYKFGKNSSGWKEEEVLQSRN
Procedure, shortened: as §1

CRX = CRX (Homo sapiens, UniProt O43186 1-299); conditions: protein: recombinant; tags: N-terminal GST; dsDNA, one strand shown
Procedure, shortened: as §1

ETV1 = ETV1 (Homo sapiens, UniProt P50549 1-477); conditions: protein: recombinant; tags: N-terminal GST; dsDNA, one strand shown
Procedure, shortened: as §1

EHF = biological target: T10, EHF (Homo sapiens, UniProt Q9NZC4 1-300); conditions: protein: recombinant; tags: N-terminal GST; dsDNA, one strand shown
T10 sequence: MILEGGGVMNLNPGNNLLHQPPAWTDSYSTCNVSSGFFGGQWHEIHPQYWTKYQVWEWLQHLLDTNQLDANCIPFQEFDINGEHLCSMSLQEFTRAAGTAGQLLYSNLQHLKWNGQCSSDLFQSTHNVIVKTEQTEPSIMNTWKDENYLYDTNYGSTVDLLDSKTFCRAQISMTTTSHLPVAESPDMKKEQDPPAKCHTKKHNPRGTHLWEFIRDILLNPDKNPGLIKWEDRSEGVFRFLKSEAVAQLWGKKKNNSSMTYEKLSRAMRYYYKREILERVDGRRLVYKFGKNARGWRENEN
Procedure, shortened: as §1

SPIB, sequence (Q01892 whole entry): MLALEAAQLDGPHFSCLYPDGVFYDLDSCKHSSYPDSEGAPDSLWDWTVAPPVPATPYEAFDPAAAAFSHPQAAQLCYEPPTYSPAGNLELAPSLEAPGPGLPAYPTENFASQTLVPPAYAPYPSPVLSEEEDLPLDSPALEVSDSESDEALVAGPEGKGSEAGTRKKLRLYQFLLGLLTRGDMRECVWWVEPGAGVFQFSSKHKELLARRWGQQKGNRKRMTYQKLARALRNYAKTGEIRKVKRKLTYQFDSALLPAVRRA
ETV5, sequence (P41161 whole entry): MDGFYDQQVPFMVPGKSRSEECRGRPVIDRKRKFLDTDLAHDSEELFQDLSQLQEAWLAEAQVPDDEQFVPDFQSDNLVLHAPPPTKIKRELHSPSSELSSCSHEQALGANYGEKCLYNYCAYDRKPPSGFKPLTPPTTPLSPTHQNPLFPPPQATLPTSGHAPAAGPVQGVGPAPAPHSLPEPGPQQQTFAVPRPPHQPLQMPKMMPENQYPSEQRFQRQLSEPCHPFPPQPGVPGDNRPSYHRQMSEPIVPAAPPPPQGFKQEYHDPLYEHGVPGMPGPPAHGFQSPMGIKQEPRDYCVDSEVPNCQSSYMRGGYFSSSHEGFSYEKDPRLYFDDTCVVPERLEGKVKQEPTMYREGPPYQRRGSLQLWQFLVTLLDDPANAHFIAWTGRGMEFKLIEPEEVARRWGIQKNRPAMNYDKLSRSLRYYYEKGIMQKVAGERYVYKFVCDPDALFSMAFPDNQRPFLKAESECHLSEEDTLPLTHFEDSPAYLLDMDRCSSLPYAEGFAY
ELF4, sequence (Q99607 whole entry): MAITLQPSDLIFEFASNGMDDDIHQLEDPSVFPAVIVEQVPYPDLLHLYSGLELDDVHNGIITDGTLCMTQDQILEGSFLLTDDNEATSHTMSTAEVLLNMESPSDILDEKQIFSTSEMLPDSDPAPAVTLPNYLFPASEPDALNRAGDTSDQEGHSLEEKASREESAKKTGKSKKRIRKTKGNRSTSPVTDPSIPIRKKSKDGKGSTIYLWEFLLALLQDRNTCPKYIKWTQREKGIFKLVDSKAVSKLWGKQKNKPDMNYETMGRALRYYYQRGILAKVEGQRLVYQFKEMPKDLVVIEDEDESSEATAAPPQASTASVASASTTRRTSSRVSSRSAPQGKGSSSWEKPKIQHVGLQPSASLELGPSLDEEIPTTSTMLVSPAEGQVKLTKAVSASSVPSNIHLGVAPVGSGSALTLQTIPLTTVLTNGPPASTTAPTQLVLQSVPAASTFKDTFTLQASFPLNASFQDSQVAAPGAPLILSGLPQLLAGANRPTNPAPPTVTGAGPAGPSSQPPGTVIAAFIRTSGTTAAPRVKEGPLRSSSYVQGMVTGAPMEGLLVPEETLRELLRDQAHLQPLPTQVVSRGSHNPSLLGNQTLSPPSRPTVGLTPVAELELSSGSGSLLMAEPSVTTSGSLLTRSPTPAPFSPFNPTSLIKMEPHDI
ELF1, sequence (P32519 whole entry): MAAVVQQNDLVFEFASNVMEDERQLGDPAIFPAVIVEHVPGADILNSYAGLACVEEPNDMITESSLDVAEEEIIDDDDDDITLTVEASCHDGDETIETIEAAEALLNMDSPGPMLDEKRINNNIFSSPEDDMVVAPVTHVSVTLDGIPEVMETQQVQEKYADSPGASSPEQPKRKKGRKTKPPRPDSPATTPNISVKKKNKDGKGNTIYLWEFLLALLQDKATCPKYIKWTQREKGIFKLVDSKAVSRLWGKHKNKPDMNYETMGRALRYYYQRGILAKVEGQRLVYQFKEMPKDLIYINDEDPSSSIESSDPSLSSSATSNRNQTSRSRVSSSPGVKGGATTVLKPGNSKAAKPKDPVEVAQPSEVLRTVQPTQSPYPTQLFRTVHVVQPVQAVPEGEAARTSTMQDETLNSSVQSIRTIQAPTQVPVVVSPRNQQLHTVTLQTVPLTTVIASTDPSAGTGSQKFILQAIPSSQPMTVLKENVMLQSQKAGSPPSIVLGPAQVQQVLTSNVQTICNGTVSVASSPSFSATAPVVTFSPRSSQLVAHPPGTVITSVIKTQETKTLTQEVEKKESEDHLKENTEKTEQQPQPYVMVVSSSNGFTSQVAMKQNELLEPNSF
CRX, sequence (O43186 whole entry): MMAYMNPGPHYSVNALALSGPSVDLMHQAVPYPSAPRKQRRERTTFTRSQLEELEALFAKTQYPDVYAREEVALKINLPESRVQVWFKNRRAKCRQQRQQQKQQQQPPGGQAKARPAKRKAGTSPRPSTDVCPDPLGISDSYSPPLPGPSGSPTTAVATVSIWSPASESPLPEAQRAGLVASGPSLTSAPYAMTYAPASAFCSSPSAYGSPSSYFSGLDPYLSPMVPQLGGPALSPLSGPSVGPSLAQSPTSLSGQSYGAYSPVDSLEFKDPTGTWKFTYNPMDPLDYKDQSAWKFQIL
ETV1, sequence (P50549 whole entry): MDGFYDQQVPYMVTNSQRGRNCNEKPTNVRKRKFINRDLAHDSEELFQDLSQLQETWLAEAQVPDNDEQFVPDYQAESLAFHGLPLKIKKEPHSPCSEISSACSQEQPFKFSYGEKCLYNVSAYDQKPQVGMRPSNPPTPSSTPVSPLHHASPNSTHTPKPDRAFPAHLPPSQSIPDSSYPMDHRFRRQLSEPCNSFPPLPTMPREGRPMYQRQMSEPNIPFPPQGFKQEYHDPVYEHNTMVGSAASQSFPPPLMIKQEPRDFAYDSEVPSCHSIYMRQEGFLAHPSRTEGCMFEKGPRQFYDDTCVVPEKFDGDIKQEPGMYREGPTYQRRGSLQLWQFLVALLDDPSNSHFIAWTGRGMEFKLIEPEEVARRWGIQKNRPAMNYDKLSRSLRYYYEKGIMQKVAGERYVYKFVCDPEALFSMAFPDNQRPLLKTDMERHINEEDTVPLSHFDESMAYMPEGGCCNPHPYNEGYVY
HSF1, sequence (Q00613 whole entry): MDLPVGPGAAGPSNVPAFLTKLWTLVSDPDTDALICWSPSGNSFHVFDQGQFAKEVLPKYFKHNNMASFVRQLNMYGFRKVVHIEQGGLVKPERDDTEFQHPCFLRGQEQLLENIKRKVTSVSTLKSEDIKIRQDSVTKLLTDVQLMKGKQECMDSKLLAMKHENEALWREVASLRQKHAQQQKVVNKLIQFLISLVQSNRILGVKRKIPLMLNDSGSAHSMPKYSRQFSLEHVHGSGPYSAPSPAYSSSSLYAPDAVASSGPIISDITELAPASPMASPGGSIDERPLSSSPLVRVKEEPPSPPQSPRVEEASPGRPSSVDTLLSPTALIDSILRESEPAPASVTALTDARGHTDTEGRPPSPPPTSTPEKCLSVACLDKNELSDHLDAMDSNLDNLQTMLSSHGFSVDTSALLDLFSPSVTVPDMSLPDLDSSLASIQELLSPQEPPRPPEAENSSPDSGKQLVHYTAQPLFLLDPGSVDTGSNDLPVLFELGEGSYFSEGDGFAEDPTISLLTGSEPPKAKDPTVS

Sequence | binding signal (FLI1) | binding signal (ELK1) | binding signal (GABPA) | binding signal (ERG) | binding signal (ELF1) | binding signal (SPI1) | binding signal (SPIB) | binding signal (ELK3) | binding signal (FEV) | binding signal (ETV5) | binding signal (HSF1) | binding signal (ELF4) | binding signal (ELK4) | binding signal (ETV2) | binding signal (ELF3) | binding signal (CRX) | binding signal (ETV1) | binding signal (EHF)
AAAGCT | 1.06 fold enrichment (6-mer frequency, TF over GST control) | 1.09 fold enrichment (6-mer frequency, TF over GST control) | 1.08 fold enrichment (6-mer frequency, TF over GST control) | 1.08 fold enrichment (6-mer frequency, TF over GST control) | 1.09 fold enrichment (6-mer frequency, TF over GST control) | 1.01 fold enrichment (6-mer frequency, TF over GST control) | 1.06 fold enrichment (6-mer frequency, TF over GST control) | 1.01 fold enrichment (6-mer frequency, TF over GST control) | 1.1 fold enrichment (6-mer frequency, TF over GST control) | 1.08 fold enrichment (6-mer frequency, TF over GST control) | 1.32 fold enrichment (6-mer frequency, TF over GST control) | 1.06 fold enrichment (6-mer frequency, TF over GST control) | 1.13 fold enrichment (6-mer frequency, TF over GST control) | 1.01 fold enrichment (6-mer frequency, TF over GST control) | 1.2 fold enrichment (6-mer frequency, TF over GST control) | 1.64 fold enrichment (6-mer frequency, TF over GST control) | 1.06 fold enrichment (6-mer frequency, TF over GST control) | –
CCATTG | 1.33 fold enrichment (6-mer frequency, TF over GST control) | 1.16 fold enrichment (6-mer frequency, TF over GST control) | 1.32 fold enrichment (6-mer frequency, TF over GST control) | 1.19 fold enrichment (6-mer frequency, TF over GST control) | 1.15 fold enrichment (6-mer frequency, TF over GST control) | 1.25 fold enrichment (6-mer frequency, TF over GST control) | 1.05 fold enrichment (6-mer frequency, TF over GST control) | 1.16 fold enrichment (6-mer frequency, TF over GST control) | 1.15 fold enrichment (6-mer frequency, TF over GST control) | 1.16 fold enrichment (6-mer frequency, TF over GST control) | 1.07 fold enrichment (6-mer frequency, TF over GST control) | 1.17 fold enrichment (6-mer frequency, TF over GST control) | 1.11 fold enrichment (6-mer frequency, TF over GST control) | 1.26 fold enrichment (6-mer frequency, TF over GST control) | 1.07 fold enrichment (6-mer frequency, TF over GST control) | 1.02 fold enrichment (6-mer frequency, TF over GST control) | 1.05 fold enrichment (6-mer frequency, TF over GST control) | 1.19 fold enrichment (6-mer frequency, TF over GST control)
